How the values were obtained:
Assay in all cases: protein domain microarray probed with biotinylated miRNA; Domain array: 20 mM Tris-HCl pH 7.4, 200 mM KCl, 0.2 mM EDTA, 0.05% NP40, 2 ug/ul heparin, overnight 4 C. ORF array: PBS pH 7.0 with RNase inhibitor, 100 ng RNA; high values mean tight binding
Details in all cases: ssRNA
HUR = HUR (Homo sapiens, UniProt Q15717)
snRNP B2 = snRNP B2 (Homo sapiens, UniProt P08579)
snRNP A = snRNP A (Homo sapiens, UniProt P09012)
SLIRP = SLIRP (Homo sapiens, UniProt Q9GZT3)
SFRS9 = SFRS9 (Homo sapiens, UniProt Q13242)
PABPC4L = PABPC4L (Homo sapiens, UniProt P0CB38)
YTHDC1 = YTHDC1 (Homo sapiens, UniProt Q96MU7)
SF3B6 = SF3B6 (Homo sapiens, UniProt Q9Y3B4)
Sequence of SF3B6 (Q9Y3B4 whole entry): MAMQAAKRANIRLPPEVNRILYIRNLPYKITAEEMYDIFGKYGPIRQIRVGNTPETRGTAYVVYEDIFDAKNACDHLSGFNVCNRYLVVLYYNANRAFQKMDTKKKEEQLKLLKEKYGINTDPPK

Sequence of snRNP A (P09012 whole entry): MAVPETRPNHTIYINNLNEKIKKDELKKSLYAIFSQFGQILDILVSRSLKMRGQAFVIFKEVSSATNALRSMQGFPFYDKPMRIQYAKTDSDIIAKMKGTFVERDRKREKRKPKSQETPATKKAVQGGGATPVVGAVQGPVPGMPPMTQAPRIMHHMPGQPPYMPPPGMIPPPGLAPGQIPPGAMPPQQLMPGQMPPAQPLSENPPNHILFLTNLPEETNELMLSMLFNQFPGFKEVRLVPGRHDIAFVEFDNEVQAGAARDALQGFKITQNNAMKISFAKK
Sequence of snRNP B2 (P08579 whole entry): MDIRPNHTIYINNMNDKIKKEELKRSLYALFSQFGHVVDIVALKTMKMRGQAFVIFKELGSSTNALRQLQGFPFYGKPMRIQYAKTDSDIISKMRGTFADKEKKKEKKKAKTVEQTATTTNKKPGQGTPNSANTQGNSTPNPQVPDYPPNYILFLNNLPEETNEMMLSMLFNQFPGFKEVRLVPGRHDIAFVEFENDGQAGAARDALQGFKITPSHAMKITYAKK
Sequence of PABPC4L (P0CB38 whole entry): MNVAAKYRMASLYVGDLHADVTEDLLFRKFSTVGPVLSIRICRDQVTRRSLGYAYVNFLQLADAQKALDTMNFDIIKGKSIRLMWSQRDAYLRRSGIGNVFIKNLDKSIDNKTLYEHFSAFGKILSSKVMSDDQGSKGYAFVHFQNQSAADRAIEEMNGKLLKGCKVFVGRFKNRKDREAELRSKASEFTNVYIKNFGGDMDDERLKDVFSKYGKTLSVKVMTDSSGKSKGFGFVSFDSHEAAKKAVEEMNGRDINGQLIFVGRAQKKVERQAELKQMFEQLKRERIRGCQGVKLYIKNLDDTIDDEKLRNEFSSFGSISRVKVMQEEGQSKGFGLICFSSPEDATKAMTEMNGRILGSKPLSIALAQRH
Sequence of SFRS9 (Q13242 whole entry): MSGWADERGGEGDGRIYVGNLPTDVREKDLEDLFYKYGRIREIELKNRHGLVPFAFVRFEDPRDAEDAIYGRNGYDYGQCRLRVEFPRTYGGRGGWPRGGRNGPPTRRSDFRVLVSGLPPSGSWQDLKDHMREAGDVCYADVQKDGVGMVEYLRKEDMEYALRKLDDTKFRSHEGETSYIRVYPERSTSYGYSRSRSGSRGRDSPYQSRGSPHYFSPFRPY
Sequence of HUR (Q15717 whole entry): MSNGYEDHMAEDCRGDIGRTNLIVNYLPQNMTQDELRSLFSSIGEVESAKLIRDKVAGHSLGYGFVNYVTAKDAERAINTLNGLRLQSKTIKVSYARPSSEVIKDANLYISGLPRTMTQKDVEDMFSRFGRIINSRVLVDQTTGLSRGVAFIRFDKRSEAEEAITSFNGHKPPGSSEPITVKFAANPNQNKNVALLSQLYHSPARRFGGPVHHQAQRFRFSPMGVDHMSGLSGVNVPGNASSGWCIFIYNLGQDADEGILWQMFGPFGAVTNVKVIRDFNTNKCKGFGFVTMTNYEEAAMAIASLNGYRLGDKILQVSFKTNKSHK

UAGCUUAUCAGACUGAUGUUGA
binding signal (HUR): 219 ± 16.5 fluorescence intensity | binding signal (snRNP B2): 24.4 ± 2.86 fluorescence intensity | binding signal (snRNP A): 25.3 ± 14.1 fluorescence intensity | binding signal (SLIRP): 24.4 ± 1.37 fluorescence intensity | binding signal (SFRS9): 54.9 ± 6.63 fluorescence intensity

UGAGGUAGUAGGUUGUAUGGUU
binding signal (HUR): 1165 ± 9.92 fluorescence intensity | binding signal (PABPC4L): 506 ± 42.2 fluorescence intensity | binding signal (snRNP B2): 184 ± 4.53 fluorescence intensity | binding signal (YTHDC1): 122.4 ± 0.332 fluorescence intensity | binding signal (snRNP A): 372 ± 10.2 fluorescence intensity | binding signal (SLIRP): 107 ± 4.07 fluorescence intensity | binding signal (SF3B6): 136 ± 26.8 fluorescence intensity | binding signal (SFRS9): 343 ± 5.06 fluorescence intensity

AGAGGUAGUAGGUUGCAUAGUU
binding signal (HUR): 1350 ± 50 fluorescence intensity | binding signal (PABPC4L): 466 ± 20.9 fluorescence intensity | binding signal (snRNP B2): 147 ± 5.66 fluorescence intensity | binding signal (YTHDC1): 80.4 ± 1.63 fluorescence intensity | binding signal (snRNP A): 342 ± 6.74 fluorescence intensity | binding signal (SLIRP): 104 ± 2.51 fluorescence intensity | binding signal (SF3B6): 117.8 ± 0.707 fluorescence intensity | binding signal (SFRS9): 273 ± 31 fluorescence intensity

UGAGGUAGUAGGUUGUGUGGUU
binding signal (HUR): 1300 ± 85.7 fluorescence intensity | binding signal (PABPC4L): 523 ± 82.5 fluorescence intensity | binding signal (snRNP B2): 296 ± 33.8 fluorescence intensity | binding signal (YTHDC1): 179 ± 8.44 fluorescence intensity | binding signal (snRNP A): 236.6 ± 1.37 fluorescence intensity | binding signal (SLIRP): 232 ± 20.1 fluorescence intensity | binding signal (SF3B6): 282 ± 3.13 fluorescence intensity | binding signal (SFRS9): 580 ± 35.6 fluorescence intensity

CAGUGCAAUGAUGAAAGGGCAU
binding signal (HUR): 652.6 ± 4.58 fluorescence intensity | binding signal (PABPC4L): 380 ± 28.5 fluorescence intensity | binding signal (snRNP B2): 164 ± 16.3 fluorescence intensity | binding signal (YTHDC1): 64.9 ± 3.94 fluorescence intensity | binding signal (snRNP A): 224 ± 14.6 fluorescence intensity | binding signal (SLIRP): 55.4 ± 6.36 fluorescence intensity | binding signal (SF3B6): 58.7 ± 1.9 fluorescence intensity | binding signal (SFRS9): 370 ± 18.4 fluorescence intensity

UGAGGUAGUAGGUUGUAUAGUU
binding signal (HUR): 477 ± 14 fluorescence intensity | binding signal (PABPC4L): 129 ± 51.7 fluorescence intensity | binding signal (snRNP B2): 43.98 ± 0.219 fluorescence intensity | binding signal (YTHDC1): 25.3 ± 0.502 fluorescence intensity | binding signal (snRNP A): 28 ± 0.686 fluorescence intensity | binding signal (SLIRP): 32.41 ± 0.262 fluorescence intensity | binding signal (SF3B6): 31.6 ± 1.95 fluorescence intensity | binding signal (SFRS9): 37.9 ± 10.5 fluorescence intensity
